Rows were chosen to be rich in hits. Some 13% of all compounds tested hit in one or more screens of this group.
HCV inh – inhibitors of hepatitis C virus infection; Huh7.5.1 HCVcc-Cre infection, luciferase reporter, 44 h; Potency, µM (titrated, usually from 41.8 µM), for inactives: at the top dose activity change, negative = inhibition, most hits filed as inhibitors; 3.4% of 340,000 active; AID 651820; active = well fitted inhibition curve with a large enough effect; inconclusive = small, poorly fitted or top-dose-only effect, or another doubt; inactive = no such curve, though single readings can be large or run the other way; note: potency is the fitted concentration of half-maximal effect; % is set by controls: 0 for no effect and ±100 for the full control effect
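A cell-based infection assay in which seeded cells (1,000 per well) receive test compound after 4 h, are inoculated with HCVcc-Cre at approximately 0.5 moi, and are incubated 44 h before luminescence detection.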
Marburg entry inh – blocks Marburg virus binding to or entry into cells. Potency, µM (top dose mostly 37.8 µM), without a hit: top-dose activity change, negative = inhibition, actives largely listed as inhibitors. Marburg virus pseudotyped entry inhibition, cell reporter. 1.8% of 300,000 active. AID 540276; calls by dose curve; tested in HEK293 cells; note: potency is the fitted concentration of half-maximal effect; % is set by controls: 0 for no effect and ±100 for the full control effect
CHX counter – counter-screen for Shiga toxin inhibitors: cycloheximide protein synthesis inhibition; cell reporter, cycloheximide protein synthesis inhibition counterscreen; max response, %; 12% of 300,000 active; AID 2314; in the data active = max response mostly above about 13%, no sharp cut-off; inactive = mostly below about 14%; note: read at 38.3 µM for the half of the compounds with a filed dose; 0% is about no effect
FMDV antiviral – foot and mouth disease virus antiviral activity. FMDV antiviral cell-based qHTS. Potency, µM (titrated, usually from 57.9 µM), without a hit: top-dose activity change, negative = inhibition, usual class: inhibitors. 1.2% of 410,000 active; calls by dose curve; tested in HEK293T cells; note: read-out not given here; potency is the fitted concentration of half-maximal effect; % is set by controls: 0 for no effect and ±100 for the full control effect; nearly all actives have a fitted effect of over 45% in size
Shiga toxin inh – blocks Shiga toxin action in Vero cells | Vero cells, Shiga toxin protein synthesis inhibition reporter | inhibition, % at 38.7 µM | 9.2% of 290,000 active | AID 2315; in the data active = inhibition mostly above about 28%, no sharp cut-off; inactive = mostly below about 43%; note: 0% is about no effect
LASV entry inh – blocks Lassa virus binding to or entry into cells. Lassa virus pseudotype entry inhibition, cell reporter. Potency, µM (highest dose often 37.9 µM), for inactives: top-dose activity change, negative = inhibition, actives largely listed as inhibitors. 1.2% of 300,000 active. AID 540256; calls by dose curve; tested in HEK293 cells; note: potency is the fitted concentration of half-maximal effect; % is set by controls: 0 for no effect and ±100 for the full control effect; nearly all actives have a fitted effect of over 50% in size
Starred values were filed as active, the others as inactive; ? = inconclusive; · = no result given; ! = not active in a repeat; [ ] = another dose, or the depositor's remark.

SMILES | HCV inh | Marburg entry inh | CHX counter | FMDV antiviral | Shiga toxin inh | LASV entry inh
O=C1Nc2cc(Cl)c(Cl)cc2N(O)N1c1ccccc1 | 0.5% | 3.3% | 30.2* | · | 20.0 | 17.7%
CCOC(=O)Cc1nn(Cc2nc(-c3ccc(C)cc3)cs2)c(=O)c2ccccc12 | ? | · | 1.1 | 0.0% | -5.8 | ·
O=C(c1cc(F)c(F)cc1Cl)N1CCN(CCc2ccccc2)CC1 | 1.2% | -1.1%[46.1 µM] | -1.5 | -25.8% | · | -14.3%[46.1 µM]
CC1(C(=O)OCC(=O)Nc2ccc(Cl)cn2)CC1(Cl)Cl (stereo not drawn) | 1.9% | · | · | 18.1% | · | ·
CC(CCc1ccccc1)NC(=O)CCCn1ncn2c(cc3occc32)c1=O (stereo not drawn) | -0.8% | · | 2.0 | -4.5% | 5.4 | ·
CCOC(=O)C(O)(c1ccc(NC(=S)NC(=O)c2ccc(Cl)cc2Cl)cc1)C(F)(F)F (stereo not drawn) | ? | ? | -2.0 | -2.0% | -7.1 | ?
COc1cc(/C=N/NC(=O)CC2(C)OCCCO2)ccc1OCc1ccc(Cl)cc1Cl | ? | ? | 9.3 | -17.4% | 8.8 | ?
O=C(NCCNc1ccnc2cc(Cl)ccc12)c1ccccc1F | 12.6µM* | · | 1.3 | ? | -3.6 | ·
CC(C)CN(C(=O)COC(=O)c1ccc2ccccc2n1)C1CCS(=O)(=O)C1 (stereo not drawn) | 17.8% | ? | 4.4 | -4.4% | -9.0 | -15.1%
O=c1cc(-c2c(F)c(F)c(F)c(F)c2F)oc2ccccc12 | 5.01µM* | 18.3µM* | -1.7 | · | -28.0 | ?
Cc1ccc(S(=O)(=O)NCc2ccccn2)c(C)c1C | 0.0% | · | -2.2 | 58.2% | -1.8 | ·
C=CCn1c(=O)c2ccc(C(=O)NCc3ccccc3)cc2n(Cc2ccccc2Cl)c1=O | 4.6% | ? | -3.3 | -10.9% | -12.9 | -8.7%
O=C(NCCCc1nc2ccccc2n1Cc1ccc(F)cc1)C1CCCCC1 | · | -6.5%[46.1 µM] | · | -2.7% | · | -11.6%[46.1 µM]
NC(Cc1ccccc1)c1nc2ccccc2[nH]1 (stereo not drawn) | 12.4% | 16.3%[46.1 µM] | 18.0* | 16.1% | 47.6* | 18.2%
CC(=O)N(CCC(Cc1ccccc1)c1ccco1)Cc1ccco1 (stereo not drawn) | 11.2µM* | · | 1.3 | ? | 11.9 | ·
COC(=O)C1=C(C)N(CCCC(=O)O)C(=O)NC1c1cccc(OC)c1 (stereo not drawn) | 23.3% | · | · | -8.2% | · | ·
COc1ccccc1CNC(=O)CNC(=O)c1ccc(Br)o1 | 4.7% | 13.7% | -2.9 | 30.9% | -2.6 | 8.2%
O=C(C(c1ccccc1)c1ccccc1)N1CCN(Cc2ccccn2)CC1 | 8.6% | -7.8% | -4.2 | -26.0% | -4.5 | 6.6%
COc1ccc(OC)c(NC(=O)Cn2c(CCC(=O)O)ccc2-c2ccc(C)cc2)c1 | 5.6% | -10.5%[46.1 µM] | 0.5 | -12.0% | -4.5 | -26.8%[46.1 µM]
O=C(NNC(=S)NC(=O)c1ccco1)c1ccc(F)cc1 | 4.9% | · | 10.2* | -2.8% | 17.4 | ·
Cc1ccc(C(=O)CSc2cnc3ccccc3n2)cc1C | -28.5% | 18.4µM* | 63.3* | ? | 70.0* | ?
O=C(Nc1ccc(Cl)cc1)Nc1nc(-c2ccccc2O)cs1 | ? | · | 16.6 | ? | 19.9* | ·
Cc1ccc(N2C(=O)CC(SCC(=O)Nc3ccc(S(N)(=O)=O)cc3)C2=O)cc1 (stereo not drawn) | -2.1% | 13.2%[46.1 µM] | 63.7* | 3.8% | 154.4* | -13.8%
O=C(OCC(=O)N1CCCC1=O)c1cc2ccccc2o1 | -3.9% | -0.4%[46.1 µM] | · | -6.2% | · | -5.4%
N=C1SC(c2ccccc2)C(=O)N1c1ncc(Cc2ccccc2)s1 (stereo not drawn) | 8.8% | ? | 17.6* | ? | 56.2* | ?
SMILES | HCV inh | Marburg entry inh | CHX counter | FMDV antiviral | Shiga toxin inh | LASV entry inh
O=[N+]([O-])c1ccc(OCCCOc2cccc3cccnc23)cc1 | -2.2% | ? | 1.2 | -4.7% | · | 1.2%[46.1 µM]
CCN1C(=O)N(C(C)=O)C2C1N(C(C)=O)C(=O)N2C(C)=O (stereo not drawn) | 12.3% | ? | -6.9 | -10.6% | -6.4 | -0.2%[46.1 µM]
Cn1cccc1/C=C1/C(=O)NC(=O)N(C(C)(C)C)C1=O | -18.4% | -3.7%[46.1 µM] | -2.0 | -17.6% | -6.2 | ?
O=C(/C=C/c1ccc2c(c1)OCO2)Nc1cccnc1 | 2.8% | · | 35.6* | 0.0% | 90.5* | ·
Cc1ccc2cc3cc(C(=O)NCCCN4CCCCCC4)oc3nc2c1 | ? | -2.6%[46.1 µM] | 14.8 | -11.7% | 0.5 | -1.4%
Cc1cccc(C)c1NC(=O)/C(C#N)=C/c1cccs1 | -11.6% | -7.2%[46.1 µM] | -1.0 | -12.1% | -2.0 | -26.7%
COc1cccc(/C=C2\SC(=S)N(CCCC(=O)N3CCCCC3)C2=O)c1 | 12.6µM* | · | -2.7 | -14.7% | -7.8 | ·
COc1ccc(OC)c(C(c2nnnn2Cc2ccccc2)N2CCN(C)CC2)c1 (stereo not drawn) | 5.9% | ? | -2.7 | -12.1% | -8.9 | -14.9%
CCCN(CCC)CCCNc1ccc(C(=O)Nc2cccc(OC)c2)cc1[N+](=O)[O-] | ? | ? | -3.9 | -12.6% | 13.5 | -18.7%
Cc1nnc(N/N=C/c2cccc(OCc3ccc(Cl)c(Cl)c3)c2)n1N | -17.1% | ? | 39.0* | 11.5% | 46.9* | ?
CCCCCCCCCCCCCCCC(=O)NC[C@@H](COP(=O)([O-])OCC[N+](C)(C)C)OCC | · | 6.51µM* | · | · | · | ·
N#C/C(=C\c1ccc([N+](=O)[O-])cc1)C(=O)Nc1ccccc1O | -11.2% | ? | 30.6* | -24.4% | 39.5 | 14.3%
Fc1cccc(/C=N/N=C/c2cccc(F)c2)c1 | 12.4% | ? | 31.4* | 35.2% | 111.6* | ?
CCOC(=O)c1csc(NC(=O)CSc2nnnn2-c2cccc(OC)c2)n1 | 13.6% | -11.9%[46.1 µM] | 21.0 | ? | 29.5 | -1.9%
CCc1ccc(N(CC(=O)NC2CCCCC2)C(=O)CCC(=O)Nc2ccccn2)cc1 | -24.0% | -7.2%[46.1 µM] | -2.9 | -5.8% | -7.6 | 15.8%
O=C(Nc1nnc(COc2ccc(Cl)cc2)s1)C1CCCO1 (stereo not drawn) | 17.2% | ? | 7.8 | 0.0% | 19.5 | 2.8%
COc1ccc(/C=C2/SC(=S)N(CCCC(=O)Nc3cccc(O)c3)C2=O)cc1 | ? | 7.94µM* | 34.9* | 4.2% | 45.0* | ?
Cc1ccc(C(=O)COC(=O)c2cc(Cl)nc3ccccc23)cc1C | 3.3% | -4.4% | 7.0 | -8.6% | -5.5 | 18.2%
Cc1cccc(N2CCN(C(=S)NCCc3ccccc3)CC2)c1C | -8.2% | 0.5% | 17.2 | 12.9% | 14.7 | ?
O=C(c1cc(COc2ccc(F)cc2Cl)on1)N(Cc1ccncc1)CC1CCCO1 (stereo not drawn) | ? | -14.9%[46.1 µM] | -2.1 | -14.7% | -5.5 | ?
CNC(=S)N1CCN(C(=O)C2CCCO2)CC1 (stereo not drawn) | -10.6% | 0.2% | -2.7 | -18.4% | 18.6 | 8.2%
CCCNS(=O)(=O)c1ccc(OCC(=O)N2CCc3ccccc3C2)c(C)c1 | ? | ? | -1.5 | 23.9% | -12.1 | -23.3%[46.1 µM]
CC(C)CC(CSc1ccc(Br)cc1)N1CCN(CCc2ccccc2)CCC1=O (stereo not drawn) | · | · | 28.7* | · | 49.2* | ·
COCCOC(=O)c1[nH]c2c(c1C)C(=O)C(C(=O)OC)C(C)C2 (stereo not drawn) | -28.8% | · | 33.7* | 62.9% | 74.0* | ·

Source: PubChem (National Center for Advancing Translational Sciences (NCATS))
